# From PubChem BioAssay AID504843 (Broad Institute, 2011)
# The whole screen tested about 1,200 compounds, of which about 360 (30%) were called active. The rule behind the calls is not given here. The list is a sample of the results. A call without a number means that no potency is given here. Potency and affinity values are given separately.
# Assay: bacterial growth inhibition, dose response, counter-screen, BacTiter-Glo luminescence, cherry-picked samples (AID 504843);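 note: growth measured after 8 h incubation at 30 °C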
# Details: BacTiter-Glo ATP luminescence; series mostly up to 15 µM
row,SMILES,outcome
1,CC(C)c1ccc(OCC(=O)NC2=NCCS2)cc1,inactive
2,COc1ccc(-c2noc(CSc3nnc(-c4ccncc4)n3-c3ccc(F)cc3)n2)cc1OC,inactive
3,CCCCN1CC(COCc2ccccc2)Oc2cccc(N3CCCC3)c2S1(=O)=O (centres undefined),inactive
4,S=C(NCCCn1ccnc1)Nc1cccc(Cl)c1,inactive
5,O=C(CCCCCNC(=O)c1ccccc1)C[N+](=O)[O-],inactive
6,CN1CC(c2ccccc2Cl)C2(COc3ccccc3C2=O)C12C(=O)Nc1ccccc12 (centres undefined),inactive
7,CCC1=C(c2ccc(C)cc2)S(=O)(=O)N=C1N1CCC(C(=O)NCCCN2CCCCC2C)CC1 (centres undefined),inactive
8,COc1ccc2[nH]c3c(=O)n(CCN4CCOCC4)cnc3c2c1,inactive
9,O=C1/C(=C/c2cccnc2)Oc2cc(OS(=O)(=O)c3ccccc3)ccc21,inactive
10,COc1ccc(NS(=O)(=O)c2ccc(NC(=O)Cc3cccs3)cc2)cc1,inactive
11,CN(C)C(=S)Nc1ccc2ccccc2c1,inactive
12,CCN(CC)C(=O)Cn1cc(C(=O)C(=O)NCCCn2ccnc2)c2ccccc21,inactive
13,O=C(NCC1CCCO1)C(c1cccs1)N(C(=O)c1ccc(CN2CCOCC2)o1)c1ccc(Cl)cc1 (centres undefined),inactive
14,O=C1CCCC2=C1C(c1cccs1)CC(=O)N2c1ccc(F)cc1 (centres undefined),inactive
15,O=C1CCCC2=C1CC(C(=O)OCc1ccccc1)C(=O)N2Cc1ccccc1 (centres undefined),inactive
16,Cc1ccc[n+](CC(=O)c2cc3ccccc3oc2=O)c1,inactive
17,O=C1Nc2ccc(S(=O)(=O)NCCCO)c3cccc1c23,inactive
18,Cc1ccc(S(=O)(=O)Nc2c(C)n(C)n(-c3ccccc3)c2=O)cc1C(=O)NCc1ccco1,inactive
19,Cc1ccc(C(=O)CN2/C(=C(\O)c3ccccc3)C(=O)c3ccccc3S2(=O)=O)c(C)c1,inactive
20,CCn1c(C)nc2cc(C(=O)N/N=C/c3ccc(OC)c(O)c3)ccc21,inactive
21,O=C(Cc1ccccc1)Nc1ccc2oc(=O)ccc2c1,inactive
22,COc1cccc(-c2nn(-c3ccccc3)cc2CN(C)C(C)c2ccncn2)c1 (centres undefined),inactive
23,O=S(=O)(N1CCCCC1)N1CCN(c2ccccc2F)CC1,inactive
24,CCOC(=O)c1cnn(-c2cc(C)c3ccccc3n2)c1N,inactive
25,O=C(CSc1cccc2cccnc12)N/N=C/c1ccncc1,inactive
26,CCn1nc(-c2ccccc2)c2nc3ccccc3nc21,inactive

row,SMILES,outcome
1,Cc1cc(C(F)F)n2nc(C(=O)Nc3c(F)cc(F)cc3Br)nc2n1,inactive
2,CC(C)N(c1ccccc1)c1ccc(NC(=O)COC(=O)CCN2C(=O)c3cccc([N+](=O)[O-])c3C2=O)cc1,inactive
3,Cn1c(N)c(C(=O)COC(=O)c2nc(Cl)ccc2Cl)c(=O)n(C)c1=O,inactive
4,CN1CCCC(OC(=O)CCCCC(=O)OC2CCCN(C)C2)C1 (centres undefined),inactive
5,O=C(CN1CCC(c2nc3ccccc3s2)CC1)NCc1cccs1,inactive
6,O=C(NCc1cccs1)Nc1cccc(Cl)c1,inactive
7,COc1cc(/C=C2\C(=N)N3N=C(S(C)(=O)=O)SC3=NC2=O)ccc1OS(=O)(=O)c1ccc(C)cc1,inactive
8,COc1ccccc1NC(=O)C1=C(C)Nc2ncnn2C1c1ccc(C)o1 (centres undefined),inactive
9,Cc1cc(C(=O)CSc2nnc(-c3ccc4c(c3)OCO4)o2)c(C)n1-c1ccc(F)cc1,inactive
10,Cc1cccc2c1cnn2C(=O)CCC(=O)N1CC(C)CC(C)C1 (centres undefined),inactive
11,CCC(C)N1CCC2(CC1)N=c1c(c3c4c5c(C)c(O)c3c(O)c1=NC(=O)C(C)=CC=C[C@H](C)[C@H](O)[C@@H](C)[C@@H](O)[C@@H](C)[C@H](OC(C)=O)[C@H](C)[C@@H](OC)C=CO[C@@](C)(O5)C4=O)N2 (some centres undefined),inactive
12,O=C(Nc1ccncc1)c1ccc(Cl)c(Cl)c1,inactive
13,O=C(Nc1cccc(NC(=O)c2cccnc2)c1)c1ccccc1,inactive
14,NC(=O)C1CCN(C(=O)c2ccco2)CC1,inactive
15,Cc1ccc2c(C)nc(/N=C(\N)NC(=O)N3c4ccccc4Sc4ccccc43)nc2c1,inactive
16,CNC(=O)C(=O)NCCN1CCN(S(=O)(=O)c2ccc3ccccc3c2)CC1,inactive
17,O=C(CCSc1ccccc1)N1CCN(C(=O)c2ccco2)CC1,inactive
18,O=C(CCc1nnc2ccc(NCc3ccco3)nn12)N1CCN(c2ccccc2)CC1,inactive
19,CC(=O)c1ccc(-c2cccc(-c3nc4ccccn4c3NC3CCCCC3)c2)cc1,inactive
20,CCOC(=O)c1sc(NC(=O)CCN2C(=O)c3cccc([N+](=O)[O-])c3C2=O)c(C(=O)OCC)c1C,inactive
21,C#CCn1c(O)c(N=NC(=O)C(O)c2ccccc2)c2ccccc21 (centres undefined),inactive
22,COc1ccc(C(=O)Nc2c3c(nn2-c2ccc(Cl)cc2)CS(=O)(=O)C3)cc1,inactive
23,c1ccc(Nc2nc(Nc3ccccc3)nc(N3CCNCC3)n2)cc1,inactive
24,Cc1ccc(Nc2nnns2)cc1C,inactive
25,Cc1cc(=O)oc2cc(O)cc(O)c12,inactive
26,O=C(Nc1nnc(S(=O)(=O)N2CCCCCC2)s1)c1ccccc1Br,inactive

row,SMILES,outcome
1,CSc1ccccc1OCc1cc(C(=O)N(C)Cc2c(C)n[nH]c2C)no1,inactive
2,CCc1ccc2c(CSc3nnnn3C)cc(=O)oc2c1,inactive
3,Cc1ncc(CN2CCN(CCC(C)C)C(CCO)C2)s1 (centres undefined),inactive
4,CC(=O)C1C(c2ccc(Cl)cc2)NC(=O)NC1(O)C(F)(F)F (centres undefined),inactive
5,Cc1cc(=O)[nH]c(Sc2c(-c3ccccc3)c3ccccc3[nH]c2=O)n1,inactive
6,Cc1cc(C)n(CCC(=O)N/N=C/c2c(O)ccc3ccccc23)n1,inactive
7,COC(=O)[C@H]1[C@H]2C[C@H]3c4[nH]c5ccccc5c4CCN3C[C@@H]2CC[C@@H]1O,inactive
8,CCC(=O)NC(c1ccccc1Cl)c1c(O)ccc2ccccc12 (centres undefined),inactive
9,Cc1ccsc1C1C(C#N)=C(N)OC2=C1C(=O)CC(C)C2 (centres undefined),inactive
10,COc1cccc(C2CC(c3c(-c4ccccc4)c4cc(Cl)ccc4[nH]c3=O)=NN2S(C)(=O)=O)c1OC (centres undefined),inactive
11,CCn1c(SCC(=O)Nc2ccc(F)cc2)nnc1-c1cnccn1,inactive
12,CNC1=CC(=O)CC(c2ccccc2)C1 (centres undefined),inactive
13,COc1ccc(OCc2nnc3n2N=C(c2ccccc2)C(CC(=O)O)S3)cc1 (centres undefined),inactive
14,Cn1cccc1CNCC(O)c1ccccc1 (centres undefined),inactive
15,Cn1c(SCC(=O)NCc2cccs2)nnc1-c1ccc(S(=O)(=O)N2CCCC2)cc1,inactive
16,CN(C)S(=O)(=O)c1cccc(NC(=O)C2CCN(S(=O)(=O)c3cccs3)CC2)c1,inactive
17,CCCCCN(C(=O)CCC(=O)OCC(=O)N(C)Cc1ccc(C)cc1)c1c(N)n(CCCC)c(=O)[nH]c1=O,inactive
18,CCCCn1c(N)c(N(CC)C(=O)c2ccc(Cl)c(Cl)c2)c(=O)[nH]c1=O,inactive
19,CC1(C)CC(NC(=O)c2ccc(-c3ccc([N+](=O)[O-])cc3)o2)CC(C)(C)N1,inactive
20,CC(O)(CC(=O)CC(=O)c1ccccc1)c1ccccc1 (centres undefined),inactive
21,COc1ccc(C2CC(=O)c3cnc(NC(=O)c4ccccc4)nc3C2)c(OC)c1 (centres undefined),inactive
22,S=c1[nH]nc(-c2cccnc2)n1C1CCCCC1,inactive
23,COCc1cc(=O)[nH]c2cc(NC(=O)C(F)(F)F)c(C)cc12,inactive
24,CCOc1ccccc1C1C(C(N)=O)=C(C)Nc2nc(-c3ccccc3Cl)nn21 (centres undefined),inactive
25,COc1ccc(C2C(C#N)=C(N)Oc3c2sc2nc(C)cc(C)c32)cc1 (centres undefined),inactive
26,Cc1cc(-n2c(C)cc(C(=O)COc3cccnc3[N+](=O)[O-])c2C)no1,inactive

row,SMILES,outcome
1,Cc1ccc2cccc(OCC(=O)N3CCc4ccccc43)c2n1,inactive
2,CC(C)C[C@H]1C(=O)N2CCC[C@H]2[C@]2(O)O[C@](NC(=O)[C@@H]3C=C4c5cccc6[nH]c(Br)c(c56)CC4N(C)C3)(C(C)C)C(=O)N12 (some centres undefined),inactive
3,CCC(C)OC1OC(CO)C(O)C(O)C1NC(C)=O (centres undefined),inactive
4,Cc1ccc(C(=O)N/C(=C\c2ccc(C(C)C)cc2)C(=O)NCCCN2CCOCC2)cc1,inactive
5,CCOC(=O)c1c(NC(=O)CCC(=O)O)sc2c1CC(C)(C)OC2,inactive
6,CC(C)OC(=O)c1c(NC(=O)c2ccco2)sc2c1CCCC2,inactive
7,COc1ccc(S(=O)(=O)N2CCCOC2CNC(=O)C(=O)NCCCN2CCOCC2)cc1 (centres undefined),inactive
8,Cc1cc(NC(=O)C2CC2)ccc1NC(=O)c1cccs1,inactive
9,O=C1OCc2ccc(NC(=O)C3CC3)cc21,inactive
10,COc1ccc(-c2nc(C#N)c(NCC3CCCO3)o2)cc1OC (centres undefined),inactive
11,CCOC(=O)CSc1cc(CS(C)(=O)=O)nc(-c2ccccn2)n1,inactive
12,CC1CCN(CC[C@H]2CCCN2S(=O)(=O)c2cccc(O)c2)CC1,inactive
13,Cc1ccc(C(=O)c2cnc3ccccc3c2-c2ccccc2)cc1,inactive
14,CN(C)CCCNC(=O)C(=O)NCC1CCCO1 (centres undefined),inactive
15,CN(C(=O)c1cc2sccc2n1C)C1CCCCC1,inactive
16,Cc1ccc(Cn2nc(C)c(NC(=O)c3cc(C)no3)c2C)cc1,inactive
17,Cc1nn(Cc2ccccc2)c(C)c1NC(=O)c1noc2c1CCc1ccccc1-2,inactive
18,O=C(NCCc1ccccc1)c1n[nH]c2ccccc12,inactive
19,O=C(CCCc1ccccc1)Nc1ccc2c(c1)OCCO2,inactive
20,Cc1ccc(-n2c3nc(=O)[nH]c(=O)c-3cc3c(C)nn(-c4ccccc4)c32)c(C)c1,inactive
21,N#Cc1cn(CC(=O)N2CCCc3ccccc32)c2ccccc12,inactive
22,CC1CCc2nc(N)c(C#N)c(-c3ccncc3)c2C1 (centres undefined),inactive
23,CC(C)c1cc(C(=O)NCc2ccco2)no1,inactive
24,COc1ccc(-c2ccc(-c3noc(-c4ccccc4OC)n3)c(OC)n2)cc1,inactive
25,CCN(CC)S(=O)(=O)c1ccc(S(=O)(=O)Nc2ccc3c(c2)oc2ccccc23)cc1,inactive
26,C/C(=C\C(=O)OCCCCCCCCC(=O)O)C[C@@H]1OC[C@H](C[C@@H]2O[C@H]2[C@@H](C)[C@H](C)O)[C@@H](O)[C@H]1O,inactive
